From PubChem BioAssay (NCI) come the findings set out here.

Compounds without any hit were thinned out: in the full panel of roughly 79,000, 15% have a hit. Values without a mark were called inactive. Calls of active or inactive are those of the source. Rule as the data show it: active = growth inhibition above about 70%; inactive = the rest.

Test [1] in a line: NCI Yeast Anticancer Drug Screen. Data for the rad50 strain (AID 155).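 Also: 0% = growth of vehicle-only cultures of the same strain.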 To be noted: S. cerevisiae rad50 strain growth inhibition; at 50.0 µM; hits give high values. The essentials: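 Relative growth inhibition (compound vs vehicle) was measured in yeast with a defined repair-gene alteration.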
Test [2] is described as follows: NCI Yeast Anticancer Drug Screen. Data for the mec2-1 strain (AID 157). To be noted: S. cerevisiae mec2-1 strain, at 50.0 µM, hits give high values. The essentials:
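Growth inhibition is read against vehicle-treated controls after compound exposure of the mec2-1 yeast strain, which is defective in DNA damage repair or cell cycle control.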

Test [3] is described as follows: NCI Yeast Anticancer Drug Screen. Data for the mlh1 rad18 strain (AID 175). To be noted: S. cerevisiae mlh1 rad18 strain growth inhibition; at 50.0 µM; hits give high values. The method, boiled down:
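Cells of a genetically altered yeast strain, deficient in DNA damage repair, were treated with compound. Their growth was then compared with that of vehicle-treated cultures to give inhibition.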

The nature of test [4]: NCI Yeast Anticancer Drug Screen. Data for the cln2 rad14 strain (AID 165).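 Also: 0% = growth equal to vehicle treated cultures.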 To be noted: S. cerevisiae cln2 rad14 strain, at 50.0 µM, hits give high values. The method, boiled down: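 Growth inhibition, relative to vehicle-treated controls, is the read-out. The test organism is a yeast strain with defined genetic alterations, cln2 rad14.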
Test [5] is described as follows: NCI Yeast Anticancer Drug Screen. Data for the sgs1 mgt1 strain (AID 161).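 Also: 0% = growth of cultures given vehicle only.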 To be noted: S. cerevisiae sgs1 mgt1 strain, at 50.0 µM, hits give high values. The essentials: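 Yeast cells carrying a defined DNA-repair defect were exposed to test compounds. Growth inhibition was measured relative to vehicle-treated controls.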
A short description of test [6]: NCI Yeast Anticancer Drug Screen. Data for the bub3 strain (AID 167). To be noted: S. cerevisiae bub3 mutant strain, at 50.0 µM, hits give high values. The method, boiled down:
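Screening used yeast with an engineered genetic alteration affecting cell cycle control. Compound-exposed cultures were compared with vehicle cultures, and reduced growth was taken as inhibition.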

For `CN1CCN(c2ccc(Cl)cc2)CC1`, the growth inhibition in test [1] is -5.85%; in test [2] it was -17.6%; in test [3], 0.7%.
For the molecule `CSC(=S)NNC(=O)c1cccc(S(=O)(=O)F)c1`, the growth inhibition in test [1] is -2.95%; in test [2] it was -8.8%; in test [3] it was 50.7%.
Regarding `CCOC(=O)C1C2(C(C)=O)C=Nc3c(C#N)cnn3C12C(=O)OCC` (stereo not drawn), the growth inhibition in test [1] is 0.9%; in test [2], -3.35%; in test [4] it was 28.4%; in test [3], -7.95%.
In the case of `O=C1C(Cl)=C(Cl)C1(Cl)Cl`, the growth inhibition is -3.5% in test [1], -20.4% in test [2] and -2.65% in test [3].
Taken in the same sequence, the figures for `O=C(CBr)OCCCS(=O)(=O)O` were -24.9%, -34.4% and -33.8%.
For `CC(Cc1ccccc1)N(C)CC1C(=O)C2CCC1C2` (stereo not drawn), in that order: 10.5%, -12.6% and 6.25%.
On to `O=c1c2ccc(Cl)cc2[nH]c(=S)n1-c1ccc(Cl)cc1`, for which the growth inhibition in test [1] is 10.1%; in test [2], -9.25%; in test [3], 11%.
Consider `CNCCc1ccc(O)c(O)c1`, for which the growth inhibition in test [1] was -1.6%; in test [2], -13.2%; in test [3], -6.15%.
Taken in the same sequence, the figures for `CCOC(=O)c1ccc2nc(-c3ccc(S(=O)(=O)F)cc3)cc(Cl)c2c1` were 12%, -9.95% and 23.5%.
As for `O=c1c2ccccc2[nH]c(=S)n1-c1cccc(Cl)c1`, the figures for the growth inhibition in test [1], in test [2] and in test [3] were 44.2%, 16.1% and 27.4%, respectively.
With `CC1NCCc2cc(O)c(O)cc21` (stereo not drawn), the figures for the growth inhibition in test [1], in test [2] and in test [3] were 4.35%, 6.3% and 40%, respectively.
As for `NC(=O)NNc1ccc([N+](=O)[O-])cc1[N+](=O)[O-]`, the growth inhibition is 12.1% in test [1], -5.4% in test [2] and 14.8% in test [3].
For the molecule `COc1ccc(CC[N+](C)(C)C)cc1`, the growth inhibition in test [1] is -3.85%; in test [2], -2.5%; in test [3], 32.5%.
Regarding `CC(C)CN(CC(C)C)[N+](=O)[O-]`, the growth inhibition in test [1] was -6.25%; in test [5] it was -17.8%; in test [4] it was 4.05%; in test [6] it was 6.05%; in test [3], -12.7%.
On to `CCOP(=O)(OCC)C(N)Cc1c[nH]c2ccccc12` (stereo not drawn), for which the growth inhibition is -5.85% in test [2]; -16.8% in test [5]; 16.4% in test [4]; 11.6% in test [6]; 4.9% in test [3].
As for `CC(=O)Nc1nn[nH]n1`, the growth inhibition was 21.9% in test [1]; 2.1% in test [5]; 6.95% in test [4]; 0.7% in test [6]; 17.5% in test [3].
Taken in the same sequence, the figures for `CN(C)C(=S)Oc1c(S(=O)(=O)F)ccc(Cl)c1Cl` were 96.3% (active), 98% (active), 76.5% (active), 95.2% (active) and 98.3% (active).
Take `CC[C@H]1CN2CCc3cc(OC)c(OC)cc3[C@@H]2C[C@@H]1C[C@H]1NCCc2c1[nH]c1ccc(O)cc21`: the growth inhibition in test [1] is -16.8%; in test [5], -19.9%; in test [4], -8.65%; in test [6], -26.9%; in test [3] it was 7.7%.
Consider `O=c1oc2ccccc2c(O)c1C(c1ccc2c(c1)OCO2)c1c(O)c2ccccc2oc1=O`, for which the growth inhibition in test [1] was -5.8%; in test [5], 34.7%; in test [4] it was 7%; in test [6], 3.65%; in test [3], 28.4%.
As to `CCCCCCCCCCCCCCCC[As](=O)(O)CCCCCCCCCCCCCCCC`, the growth inhibition in test [1] was -6.35%; in test [5], -17.8%; in test [4], 4.25%; in test [6] it was 7.2%; in test [3], 8.55%.
With `Nc1ccc2ncccc2c1` (tested in a mixture with another compound), the growth inhibition in test [1] was 39.2%; in test [5] it was 45.5%; in test [4], 56.4%; in test [6], 46.5%; in test [3], 26.2%.
In the case of `C1CC[N-]CC1.C1CC[N-]CC1.[Cl][Pt+2]([Cl])([Cl])[Cl]`, the growth inhibition was 4.65% in test [1]; 7.8% in test [5]; -48.9% in test [4]; -0.8% in test [6]; -18.8% in test [3].
In the case of `Cc1ccc2[nH]cc(CCN)c2c1`, the growth inhibition in test [1] was -5.9%; in test [5] it was -5.4%; in test [4], 21.8%; in test [6], -19.8%; in test [3], -27.5%.
With `COC(N)=O`, the growth inhibition is -15.6% in test [1]; -16.9% in test [5]; -15.9% in test [4]; -2.6% in test [6]; -8.3% in test [3].
Regarding `c1cc(C[N+]23CN4CN(CN(C4)C2)C3)cs1`, the growth inhibition was -5.75% in test [1]; 3.95% in test [5]; -7.65% in test [4]; 1.55% in test [6]; -13.7% in test [3].
For the molecule `[Se]=P(NC1CCCCC1)(NC1CCCCC1)NC1CCCCC1`, the growth inhibition was 14.5% in test [1], 5.1% in test [4], 3.25% in test [6] and 17.9% in test [3].
As for `CC(=O)Nc1ccc([As](=O)(O)O)cc1[N+](=O)[O-]`, the growth inhibition is 0.85% in test [1]; 0.1% in test [5]; -3.35% in test [4]; 23.2% in test [6]; 15.5% in test [3].
On to `N#CCCO`, for which the growth inhibition in test [2] is 5.05%; in test [5], 0.55%; in test [4], -6.9%; in test [6], -3.7%; in test [3], -6.2%.
Consider `O=c1[nH]cc(Cn2cccc3c(=O)ncnc2-3)c(=O)[nH]1`, for which the growth inhibition was 14.9% in test [1]; -4.45% in test [5]; -43.5% in test [4]; -16.7% in test [6]; -5.7% in test [3].
For `c1ccc([As](c2ccccc2)c2ccccc2)cc1`, in that order: 0.75%, -7.9%, -3.3%, -3.95% and 5.05%.
For `COc1ccc(CCF)cc1`, the growth inhibition in test [1] was -4.95%; in test [5], -0.7%; in test [4], -9.85%; in test [6], 4.4%; in test [3] it was -3.85%.
In the case of `C=C1CCN2CC[C@@H](OC(=O)/C(C)=C\C)[C@@H]12`, the growth inhibition was 1.65% in test [1]; 7.1% in test [5]; -1.9% in test [4]; 12.9% in test [6]; -22.1% in test [3].
As for `CC/C=C/C1(C(C)C)C(=O)NC(=O)NC1=O` (tested in a mixture with another compound), the growth inhibition in test [1] is 14.9%; in test [5], 5.15%; in test [4] it was -27.4%; in test [6] it was 0.3%; in test [3], 13.7%.
In the case of `CC(=O)[O][Sn]([CH2]C1CCCC1)([CH2]C1CCCC1)[CH2]C1CCCC1`, the growth inhibition in test [1] is 99.3% (active); in test [5] it was 99.4% (active); in test [4], 98.9% (active); in test [6], 99% (active); in test [3], 99.1% (active).
As for `CC(=O)Cc1c[nH]c2ccccc12`, the growth inhibition in test [2] was -41.3%; in test [5], -9.35%; in test [4], -1.5%; in test [6] it was -28.2%; in test [3] it was -25.2%.
On to `COc1ccc(C(OCC2OC(n3ccc(Oc4c(F)c(F)c(F)c(F)c4F)nc3=O)CC2OP(OCCC#N)N(C(C)C)C(C)C)(c2ccccc2)c2ccc(OC)cc2)cc1` (stereo not drawn), for which the growth inhibition in test [1] was 18.1%; in test [5], 6.65%; in test [4], -9.2%; in test [6], -7.2%; in test [3] it was -2.65%.
On to `C/C(CCl)=N\NC1=NC(C)(CCl)P(=O)(NNc2ncccn2)S1` (stereo not drawn), for which the growth inhibition in test [1] was 8.05%; in test [5], 5.2%; in test [6], 8.85%; in test [3], 7.35%.
With `[Se]=[Hf]=[Se]`, the growth inhibition is 1.35% in test [1]; -28.7% in test [5]; -8.6% in test [4]; -11.8% in test [6]; -26.6% in test [3].
Taken in the same sequence, the figures for `CCC1(CCC(C)C)C(=O)NC(=O)N(C)C1=O` (stereo not drawn) were -6.05%, -1.75%, -19.4%, -11.3% and -4.05%.
In the case of `CN1C(=O)C2(c3ccccc31)C1CC3C(CO1)C1C2C3(CO)CN1C#N` (stereo not drawn), the growth inhibition in test [1] was 34.1%; in test [5], -39.2%; in test [4], 1.1%; in test [6], -22.1%; in test [3], -6.8%.
`N#C[CH2][Sn]([c]1ccccc1)([c]1ccccc1)[c]1ccccc1`: the growth inhibition in test [1] was 98.8% (active); in test [5], 99% (active); in test [4], 98% (active); in test [6], 98.5% (active); in test [3], 98.9% (active).
For `CCCCCSP(SCCCCC)c1ccccc1`, in that order: 79.8% (active), 79.5% (active), 37.6%, 40.4% and 61.8%.
For the molecule `COc1cc(N(CCCl)CCCl)c(OC)cc1C=Nc1cccc(Cl)c1`, the growth inhibition in test [1] is 31.4%; in test [5], 44.4%; in test [4] it was 10.6%; in test [6] it was 24.6%; in test [3], 34.2%.
Turning to `CC[N+](CC)(CC)CC.[C-]#[O+].[C-]#[O+].[C-]#[O+].[Cr+4].[c-]1[c-][c-][cH-][c-]1`, the growth inhibition was 11.3% in test [1]; 8.75% in test [5]; -10.8% in test [4]; 6.65% in test [6]; -5.8% in test [3].
Turning to `O=C(O)c1ccccc1N(CCO)CCCl`, the growth inhibition in test [1] is -11.2%; in test [5], -31.4%; in test [4], 21.6%; in test [6], -14%; in test [3] it was -22.8%.
Take `CNC(=O)N1CN(c2ccccc2)C2(CCN(CCCC3(c4ccc(F)cc4)OCCO3)CC2)C1=O`: the growth inhibition was -16% in test [1]; -4.4% in test [5]; -8.8% in test [4]; 8.3% in test [6]; 1.05% in test [3].
For the molecule `[CH3][Sn]([CH3])([O]S(=O)c1ccc(Cl)cc1)[O]S(=O)c1ccc(Cl)cc1` (stereo not drawn), the growth inhibition in test [1] was 15.7%; in test [5] it was -19.8%; in test [4] it was 14.7%; in test [6], -4.7%; in test [3], -11.1%.
